From the supplement of paper PMC8007513
Where a name gives a salt, the structure may show the parent alone. ± gives the standard error. Among all 1,300 compounds or so, about 130 (10%) showed an effect of 50% or more. Many of the other results were omitted from the sample, so strong results are more common in it than they were.

Tested on: Trichoderma virens ATCC 9645
Assay: growth yield (OD600) with compound + IPBC relative to untreated control; higher = less growth inhibition
Settings: compound concentration: 100 uM, IPBC concentration: 200 ng/ml
Outline: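 Trichoderma virens ATCC 9645 spores at 15,000 spores ml^−1 in potato dextrose broth were exposed in 96-well plates to library compounds at 100 μM final, with or without a biocide at 200 ng ml^−1. After growth at 30 °C, OD600 was read at 40 h and 72 h. Values are growth relative to the control without either agent, averaged over duplicate screens.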

Row | SMILES | growth yield (40 h) [%] | growth yield (72 h) [%]
1 | COc1ccc2cc(CCC(C)=O)ccc2c1 [Nabumetone] + CCCCNC(=O)OCC#CI [3-iodo-2-propynyl butylcarbamate (IPBC)] | 39.7 ± 1.6 | 67.1 ± 1.5
2 | COc1ccc2cc([C@H](C)C(=O)O)ccc2c1 [(S)-Naproxen] + CCCCNC(=O)OCC#CI [3-iodo-2-propynyl butylcarbamate (IPBC)] | 61.3 ± 1.9 | 78.6 ± 1.1
3 | CN(C)c1ccc(O)c2c1C[C@H]1C[C@H]3[C@H](N(C)C)C(O)=C(C(N)=O)C(=O)[C@@]3(O)C(O)=C1C2=O [Minocycline hydrochloride] + CCCCNC(=O)OCC#CI [3-iodo-2-propynyl butylcarbamate (IPBC)] | 58.1 ± 2.2 | 84.6 ± 4.7
4 | CC(C)(C#N)c1cc(Cn2cncn2)cc(C(C)(C)C#N)c1 [Anastrozole] + CCCCNC(=O)OCC#CI [3-iodo-2-propynyl butylcarbamate (IPBC)] | 105 ± 3.8 | 98.9 ± 2.2
5 | CCCCCCC[N+](CC)(CC)CCCCc1ccc(Cl)cc1 [Clofilium tosylate] + CCCCNC(=O)OCC#CI [3-iodo-2-propynyl butylcarbamate (IPBC)] | 13.5 ± 5.9 | 74.46 ± 0.42
6 | COc1ccc(C(=O)N2CCCC2=O)cc1 [Aniracetam] + CCCCNC(=O)OCC#CI [3-iodo-2-propynyl butylcarbamate (IPBC)] | 83.7 ± 4.3 | 87.3 ± 3.1
7 | N[C@@H]1C[C@H]1c1ccccc1 [Tranylcypromine hydrochloride] + CCCCNC(=O)OCC#CI [3-iodo-2-propynyl butylcarbamate (IPBC)] | 99.6 ± 1.8 | 104 ± 3.7
8 | O=C1Nc2ccc(Cl)cc2[C@@](C#CC2CC2)(C(F)(F)F)O1 [Efavirenz] + CCCCNC(=O)OCC#CI [3-iodo-2-propynyl butylcarbamate (IPBC)] | 39.4 ± 2.9 | 73.1 ± 8.1
9 | c1ccc2c(c1)Nc1ccccc1S2 [Phenothiazine] + CCCCNC(=O)OCC#CI [3-iodo-2-propynyl butylcarbamate (IPBC)] | 34.8 ± 2.7 | 51.3 ± 1.6
10 | N=C(N)N1CCc2ccccc2C1 [Debrisoquin sulfate] + CCCCNC(=O)OCC#CI [3-iodo-2-propynyl butylcarbamate (IPBC)] | 92.3 ± 15 | 96.9 ± 8
11 | COc1ccc2cc([C@@H](C)C(=O)O)ccc2c1 [(R) -Naproxen sodium salt] + CCCCNC(=O)OCC#CI [3-iodo-2-propynyl butylcarbamate (IPBC)] | 67.7 ± 2.2 | 81.5 ± 3.5
12 | COc1ccc(OC)c(C(O)C(C)N)c1 (centres undefined) [Methoxamine hydrochloride] + CCCCNC(=O)OCC#CI [3-iodo-2-propynyl butylcarbamate (IPBC)] | 87.4 ± 7.3 | 92.4 ± 5.3
